# In all, about 2,000 compounds went through this assay and about 110 (5.5%) showed an effect of 50% or more. The entries come from a sample that favours strong results as a whole.
# Target: Genome polyprotein (dengue virus type 2) (UniProt P29990)
# [1] = Thailand/16681/1984, Concentration 25.0 uM, Number of replicates 1.0
compound,measurement,setting,value
O=Cc1ccc(N2CCC(C(=O)NCc3cccc([N+](=O)[O-])c3)CC2)cc1,inhibition,[1],11%
NC(=O)c1ccc(Cl)c(NC(=O)C2CCN(c3ccc(C=O)cc3)CC2)c1,inhibition,[1],13.8%
Cc1cc(CO)c2cccc(Cc3cccc(NC(=O)Cc4cccc(CN)c4)c3)c2n1,inhibition,"Thailand/16681/1984, Concentration 49.95 uM, Number of replicates 2.0, Standard deviation 1.5571170041089204 %",9.22%
same,inhibition,"Thailand/16681/1984, Concentration 99.9 uM, Number of replicates 2.0, Standard deviation 3.140543082582705 %",20.8%
NCc1cccc(NC(=O)[C@@H](NC(=O)OCc2ccccc2)C(C2CCC2)C2CCC2)c1,inhibition,"Thailand/16681/1984, Concentration 49.5 uM, Number of replicates 2.0, Standard deviation 1.0931409988329541 %",0.575%
same,inhibition,"Thailand/16681/1984, Concentration 99.01 uM, Number of replicates 2.0, Standard deviation 7.259842534821406 %",21.9%
same,inhibition,"Thailand/16681/1984, Concentration 198.0 uM, Number of replicates 2.0, Standard deviation 0.026391345013157583 %",99.8%
NCc1cccc(NC(=O)[C@@H](NC(=O)OCc2ccccc2)C2CCCCC2)c1,inhibition,"Thailand/16681/1984, Concentration 49.5 uM, Number of replicates 2.0, Standard deviation 3.75421470496627 %",-3.1%
same,inhibition,"Thailand/16681/1984, Concentration 99.01 uM, Number of replicates 2.0, Standard deviation 3.4431804249233626 %",-1.76%
same,inhibition,"Thailand/16681/1984, Concentration 198.0 uM, Number of replicates 2.0, Standard deviation 6.458747607105988 %",79.9%
CC(C)(C)[C@@H](NC(=O)OCc1ccccc1)C(=O)Nc1cccc(CN)c1,inhibition,"Thailand/16681/1984, Concentration 49.5 uM, Number of replicates 2.0, Standard deviation 1.83793572376561 %",-6.76%
same,inhibition,"Thailand/16681/1984, Concentration 99.01 uM, Number of replicates 2.0, Standard deviation 1.8206757463634287 %",-7.66%
same,inhibition,"Thailand/16681/1984, Concentration 198.0 uM, Number of replicates 2.0, Standard deviation 1.2664180516369132 %",-8.05%
NCc1cccc(NC(=O)[C@@H](CO)NC(=O)OCc2ccccc2)c1,inhibition,"Thailand/16681/1984, Concentration 49.5 uM, Number of replicates 2.0, Standard deviation 0.4735169770341957 %",-3.34%
same,inhibition,"Thailand/16681/1984, Concentration 99.01 uM, Number of replicates 2.0, Standard deviation 2.1222171442022573 %",-3.24%
same,inhibition,"Thailand/16681/1984, Concentration 198.0 uM, Number of replicates 2.0, Standard deviation 1.1527028197814282 %",-3.94%
C[C@@H](NC(=O)OCc1ccccc1)C(=O)Nc1cccc(CN)c1,inhibition,"Thailand/16681/1984, Concentration 49.5 uM, Number of replicates 2.0, Standard deviation 1.8366578313187596 %",-7.57%
same,inhibition,"Thailand/16681/1984, Concentration 198.0 uM, Number of replicates 2.0, Standard deviation 1.0835833369227144 %",-9.56%
CC(C)C[C@@H](NC(=O)OCc1ccccc1)C(=O)Nc1cccc(CN)c1,inhibition,"Thailand/16681/1984, Concentration 49.5 uM, Number of replicates 2.0, Standard deviation 3.1792600205617827 %",-4.42%
same,inhibition,"Thailand/16681/1984, Concentration 99.01 uM, Number of replicates 2.0, Standard deviation 3.3347078817009965 %",-3.69%
same,inhibition,"Thailand/16681/1984, Concentration 198.0 uM, Number of replicates 2.0, Standard deviation 3.065424880922284 %",-2.71%
C[C@H](NC(=O)C1CCN(c2ccc(C=O)cc2)CC1)c1ccc(S(C)(=O)=O)cc1,inhibition,[1],12.5%
CCN(C(=O)C1CCN(c2ccc(C=O)cc2)CC1)[C@H]1CCOC(C)(C)C1,inhibition,[1],13%
NCc1cccc(NC(=O)[C@@H](Cc2cccc(O)c2)NC(=O)OCc2ccccc2)c1,inhibition,"Thailand/16681/1984, Concentration 49.5 uM, Number of replicates 2.0, Standard deviation 2.8573642237031027 %",-3.63%
same,inhibition,"Thailand/16681/1984, Concentration 99.01 uM, Number of replicates 2.0, Standard deviation 1.9175045904819328 %",-3.65%
same,inhibition,"Thailand/16681/1984, Concentration 198.0 uM, Number of replicates 2.0, Standard deviation 1.9524208099559948 %",-2.84%
COc1cc(C(=O)N(C)C)nc(N2CCNCC2)n1,inhibition,"Thailand/16681/1984, Concentration 49.5 uM, Number of replicates 2.0, Standard deviation 4.026406870890022 %",-3.23%
same,inhibition,"Thailand/16681/1984, Concentration 99.01 uM, Number of replicates 2.0, Standard deviation 2.6098419358385048 %",-4.25%
same,inhibition,"Thailand/16681/1984, Concentration 198.0 uM, Number of replicates 2.0, Standard deviation 2.250930669275132 %",-2.7%
CCCC[C@@H](NC(=O)OC(C)(C)C)C(=O)N[C@@H](C(=O)NCc1ccc(CN)cc1)c1ccc(OCc2ccccc2)cc1,inhibition,"Thailand/16681/1984, Concentration 49.5 uM, Number of replicates 2.0, Standard deviation 1.8529777654117539 %",94%
same,inhibition,"Thailand/16681/1984, Concentration 99.01 uM, Number of replicates 2.0, Standard deviation 0.005880328304239935 %",100%
same,inhibition,"Thailand/16681/1984, Concentration 198.0 uM, Number of replicates 2.0, Standard deviation 0.014706215557209234 %",99.9%
CC(C)(C)OC(=O)N[C@H](C(=O)Nc1cccc(C(N)=O)c1)c1ccc(OCc2ccccc2)cc1,inhibition,"Thailand/16681/1984, Concentration 49.5 uM, Number of replicates 2.0, Standard deviation 1.188000805409302 %",2.72%
same,inhibition,"Thailand/16681/1984, Concentration 99.01 uM, Number of replicates 2.0, Standard deviation 0.11203913598390365 %",5.59%
same,inhibition,"Thailand/16681/1984, Concentration 198.0 uM, Number of replicates 2.0, Standard deviation 0.9108004769909699 %",7.47%
CCCC[C@H](NC(=O)OC(C)(C)C)C(=O)N[C@H](C(=O)NCc1ccc(C(N)=O)cc1)c1ccc(OCc2ccccc2)cc1,inhibition,"Thailand/16681/1984, Concentration 49.5 uM, Number of replicates 2.0, Standard deviation 0.5441055304446053 %",-3.24%
same,inhibition,"Thailand/16681/1984, Concentration 99.01 uM, Number of replicates 2.0, Standard deviation 1.2410372194636528 %",12.6%
same,inhibition,"Thailand/16681/1984, Concentration 198.0 uM, Number of replicates 2.0, Standard deviation 0.08996362825826161 %",97.6%
CC(C)(C)OC(=O)N[C@H](C(=O)Nc1cccc(CN)c1)c1ccc(OCc2ccccc2)cc1,inhibition,"Thailand/16681/1984, Concentration 49.5 uM, Number of replicates 2.0, Standard deviation 1.7551947166429631 %",-1.9%
same,inhibition,"Thailand/16681/1984, Concentration 99.01 uM, Number of replicates 2.0, Standard deviation 0.05489981052071439 %",3.23%
same,inhibition,"Thailand/16681/1984, Concentration 198.0 uM, Number of replicates 2.0, Standard deviation 0.6374768156986698 %",15%
CC(C)(C)OC(=O)N[C@H](C(=O)Nc1ccc(CN)cc1)c1ccc(OCc2ccccc2)cc1,inhibition,"Thailand/16681/1984, Concentration 49.5 uM, Number of replicates 2.0, Standard deviation 0.7638001086987946 %",-1.42%
same,inhibition,"Thailand/16681/1984, Concentration 99.01 uM, Number of replicates 2.0, Standard deviation 0.5692523211680847 %",0.423%
same,inhibition,"Thailand/16681/1984, Concentration 198.0 uM, Number of replicates 2.0, Standard deviation 0.3400589812244498 %",5.26%
Cc1cnccc1NC(=O)c1ccc2c(c1)COCC2,inhibition,"Thailand/16681/1984, Concentration 49.5 uM, Number of replicates 2.0, Standard deviation 2.5121871293930202 %",-1.99%
same,inhibition,"Thailand/16681/1984, Concentration 99.01 uM, Number of replicates 2.0, Standard deviation 1.8322256055090813 %",-1.68%
same,inhibition,"Thailand/16681/1984, Concentration 198.0 uM, Number of replicates 2.0, Standard deviation 3.8354075529759903 %",-1.51%
NCc1cccc(NC(=O)C2(NC(=O)OCc3ccccc3)CC(F)(F)C2)c1,inhibition,"Thailand/16681/1984, Concentration 49.5 uM, Number of replicates 2.0, Standard deviation 2.2677200349668407 %",-2.94%
same,inhibition,"Thailand/16681/1984, Concentration 99.01 uM, Number of replicates 2.0, Standard deviation 0.8839411333719474 %",-2.06%
same,inhibition,"Thailand/16681/1984, Concentration 198.0 uM, Number of replicates 2.0, Standard deviation 0.8051076448684426 %",-2.25%
Cc1cc(CO)c2cccc(Cc3ccccc3NC(=O)CN3CCOCC3)c2n1,inhibition,"Thailand/16681/1984, Concentration 49.95 uM, Number of replicates 2.0, Standard deviation 1.5612707024702146 %",-2%
same,inhibition,"Thailand/16681/1984, Concentration 99.9 uM, Number of replicates 2.0, Standard deviation 0.4618038620708361 %",3.39%
COc1cc(Cc2cnc(N)c(C(F)F)c2)nc(N2CCNCC2)n1,inhibition,"Thailand/16681/1984, Concentration 49.5 uM, Number of replicates 2.0, Standard deviation 0.44655669171298956 %",1.19%
same,inhibition,"Thailand/16681/1984, Concentration 99.01 uM, Number of replicates 2.0, Standard deviation 0.9500169394185984 %",3.1%
same,inhibition,"Thailand/16681/1984, Concentration 198.0 uM, Number of replicates 2.0, Standard deviation 0.4205436146652173 %",6.14%
CCCOc1ccc([C@H](C)NC(=O)C2CCN(c3ccc(C=O)cc3)CC2)cc1,inhibition,[1],7.26%
COc1ccc(C[C@H]2c3cc(OC)c(OC)cc3CCN2C(=O)C2CCN(c3ccc(C=O)cc3)CC2)cc1OC,inhibition,[1],15.8%
CCn1c(=O)c(N2CC[C@@H](CO)C2)nc2ccccc21,inhibition,"Thailand/16681/1984, Concentration 49.5 uM, Number of replicates 2.0, Standard deviation 0.8446781408235627 %",16.3%
same,inhibition,"Thailand/16681/1984, Concentration 99.01 uM, Number of replicates 2.0, Standard deviation 1.6946189057395897 %",33.2%
same,inhibition,"Thailand/16681/1984, Concentration 198.0 uM, Number of replicates 2.0, Standard deviation 1.3775046688444705 %",53.9%
